Screens from PubChem.
CCHFV vOTU inh = CCHFV vOTU protease inhibition; AID 651958; hit rate 0.55% among 370,000; Pep-AMC fluorescence; inhibition, % at 11.5 µM
RecA intein inh = blocks M. tuberculosis RecA intein splicing; P9WHJ3; cell-free RecA intein splicing, fluorescence; inhibition, % (test concentration not listed); hit rate 0.75% among 290,000; AID 2221; in the data active = inhibition above about 30%
Target sequence (P9WHJ3 whole entry, looked up): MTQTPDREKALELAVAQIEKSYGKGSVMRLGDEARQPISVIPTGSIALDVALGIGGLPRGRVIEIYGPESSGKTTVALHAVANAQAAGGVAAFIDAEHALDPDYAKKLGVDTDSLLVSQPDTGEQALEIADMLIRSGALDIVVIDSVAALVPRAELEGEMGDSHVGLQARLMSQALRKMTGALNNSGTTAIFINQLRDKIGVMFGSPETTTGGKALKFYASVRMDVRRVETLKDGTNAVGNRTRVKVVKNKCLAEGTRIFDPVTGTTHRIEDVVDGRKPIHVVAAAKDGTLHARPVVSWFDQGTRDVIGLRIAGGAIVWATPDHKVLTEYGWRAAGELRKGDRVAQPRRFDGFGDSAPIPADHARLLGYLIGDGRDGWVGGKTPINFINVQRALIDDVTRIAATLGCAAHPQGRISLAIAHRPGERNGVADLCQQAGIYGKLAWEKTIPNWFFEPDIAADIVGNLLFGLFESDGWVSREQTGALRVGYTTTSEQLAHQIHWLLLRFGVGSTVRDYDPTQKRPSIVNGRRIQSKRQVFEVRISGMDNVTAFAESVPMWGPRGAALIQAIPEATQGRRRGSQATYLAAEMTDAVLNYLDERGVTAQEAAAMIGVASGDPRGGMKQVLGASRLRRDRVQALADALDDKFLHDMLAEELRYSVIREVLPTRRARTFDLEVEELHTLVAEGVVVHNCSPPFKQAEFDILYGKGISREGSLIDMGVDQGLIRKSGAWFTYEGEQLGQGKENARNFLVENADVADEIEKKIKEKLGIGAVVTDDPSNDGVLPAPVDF
GDH-TPI counter-1 = inhibits GDH-TPI coupling enzymes, artifact for Mtb FBA screen; GDH-TPI coupled enzyme counterscreen, NADH absorbance; inhibition, % at 4.8 µM; hit rate 1.2% among 360,000; AID 588335
FBA Mtb inh = inhibits M. tuberculosis FBA enzyme; P9WQA3; purified M. tuberculosis FBA, fluorescence read-out; inhibition, % at 1 µM; hit rate 2.3% among 360,000; AID 588726; in the data active = inhibition above about 27%
Mtb FBA confirm = confirmation of M. tuberculosis fructose-bisphosphate aldolase inhibitors. AID 651616. inhibition, % at 1 µM. hit rate 78% among 5,600. purified M. tuberculosis FBA, fluorescence read-out. shares compounds with FBA Mtb inh; in the data active = inhibition above about 27%
GDH-TPI counter-2 = counter-screen for M. tuberculosis FBA inhibitors: GDH-TPI coupled enzyme inhibition. shares compounds with FBA Mtb inh. GDH-TPI coupled enzyme counterscreen, fluorescence. inhibition, % at 1 µM. hit rate 81% among 5,600. AID 652141; in the data active = inhibition above about 10%
Large screens that a line does not name were inactive (follow-up assays come after a bar, where shown). Sampled rows, rich in hits. Any-hit rate of the full collection: about 4.2%. Rule as the data show it, unless noted: active = inhibition above about 30%; inactive = the rest.

O=C(OCc1c(-c2ccccc2)ncc2ccccc12)c1cccc(Br)c1	none (no result: RecA intein inh)
COc1ccc(CCNC(=O)c2cc(-c3ccco3)nc3ccccc23)cc1	none (no result: GDH-TPI counter-1, FBA Mtb inh)
COc1cc(NC(=O)C(C)(C)C)c(C(=O)OCC(=O)Nc2cc(C)on2)cc1OC	none (no result: RecA intein inh)
O=C(N/N=C/c1c(F)cccc1Cl)C1CC1	none
CCOc1ccccc1N(CC(=O)NC1CCCCC1)S(=O)(=O)c1ccccc1	none
COc1ccc(CNc2ncnc3c2[nH]c2cc(OC)c(OC)cc23)cc1	FBA Mtb inh 46 | Mtb FBA confirm 106 | GDH-TPI counter-2 92
Cc1ccc(S(=O)(=O)N2CCOCC2)cc1NC(=O)COC(=O)c1ccc(Br)o1	none (no result: RecA intein inh)
COC(=O)C1=CN(C2CC2)C=C(C(=O)OC)C1c1ccc(C(=O)OC)cc1	FBA Mtb inh 44 | Mtb FBA confirm inactive | GDH-TPI counter-2 inactive
Cc1ccccc1/C=C/C1=NCCN1	none (no result: RecA intein inh)
COc1ccccc1N1CCN(C(=O)c2cc3c(s2)CCCCC3)CC1	none
CCc1noc(C)c1C(=O)OCC(=O)c1ccccc1OC	none
O=C(COC(=O)c1ccccc1SCC(=O)N1CCCC1)Nc1ccc(OC(F)F)cc1	none
Cc1c(OC(C)C(=O)NCc2ccccn2)ccc2c3c(c(=O)oc12)CCCC3 (stereo not given)	FBA Mtb inh 68 | Mtb FBA confirm inactive | GDH-TPI counter-2 inactive
COc1ccccc1/C=N/NC(=O)c1cc2c(ccc3ccccc32)o1	none
CN(C)CCSc1nc(N)c2c3c(sc2n1)CN(C)CC3	FBA Mtb inh 37.7 | Mtb FBA confirm 73.0 | GDH-TPI counter-2 61.7
COc1cc(NS(=O)(=O)c2ccc(C)cc2)c2ncccc2c1	none
Cc1ccc2nc(Cl)cc(=O)n2c1	FBA Mtb inh 45 (no result: RecA intein inh) | Mtb FBA confirm 130 | GDH-TPI counter-2 88
O=C(O)COc1ccccc1-c1nc(-c2ccccc2)c(-c2ccccc2)[nH]1	FBA Mtb inh 88 | Mtb FBA confirm 53 | GDH-TPI counter-2 29
Nc1cc(C(=O)O)ccc1Nc1ccccc1	FBA Mtb inh 91 | Mtb FBA confirm 126 | GDH-TPI counter-2 113
COc1ccc(/C=N/Nc2cc(C)nc3ccccc23)cc1	none
O=C(O)COc1c(-c2ccco2)oc2ccccc2c1=O	FBA Mtb inh 46 | Mtb FBA confirm active | GDH-TPI counter-2 active
O=C(CN1C(=O)c2cccc3cccc(c23)C1=O)NCCCO	FBA Mtb inh 52 | Mtb FBA confirm inactive | GDH-TPI counter-2 24
CCN(CC(=O)Nc1ccc(NC(C)=O)cc1)C(=O)CCCc1c[nH]c2ccccc12	none (no result: RecA intein inh)
COc1ccc2[nH]c3c(=O)n(N)c(=O)[nH]c3c2c1	FBA Mtb inh 107 | Mtb FBA confirm 33 | GDH-TPI counter-2 31
CCN(CC)c1ccc2ccc(=O)oc2c1	FBA Mtb inh 53 | Mtb FBA confirm 74 | GDH-TPI counter-2 67
COCCn1nnnc1CN(Cc1cc2cc(OC)c(OC)cc2[nH]c1=O)C1CCCC1	FBA Mtb inh 39 | Mtb FBA confirm 73 | GDH-TPI counter-2 70
CCOC(=O)[C@]12CCCC=C1N(Cc1ccco1)C(=O)[C@H](CC(=O)N1CCOCC1)C2	none (no result: RecA intein inh, GDH-TPI counter-1, FBA Mtb inh)
COc1cc(OC)cc(C(=O)c2c(C)c(C#N)c3ccccn23)c1	none
CC1(C)CC(=O)C2=C(C1)c1c(ccc3ccccc13)NC2c1ccco1 (stereo not given)	FBA Mtb inh 86.6 | Mtb FBA confirm 103.7 | GDH-TPI counter-2 88.9
CCc1cc(=O)oc2cc(OCC(=O)N3CCC(C(=O)O)CC3)ccc12	FBA Mtb inh 27.1 | Mtb FBA confirm 73.7 | GDH-TPI counter-2 70.9
CCOC(=O)CC[C@H]1CC[C@]2(CCCN(Cc3ccccc3)C2)O1	none (no result: RecA intein inh, GDH-TPI counter-1, FBA Mtb inh)
C=CCOc1ccc2c3c(c(=O)oc2c1)CCCC3	FBA Mtb inh 74.0 (no result: RecA intein inh) | Mtb FBA confirm active | GDH-TPI counter-2 active
COC(=O)[C@]1(C)N[C@H](c2ccc(-c3cccc(Cl)c3)c(OC)c2)[C@@H]2C(=O)N(C)C(=O)[C@@H]21	FBA Mtb inh 38 (no result: RecA intein inh) | Mtb FBA confirm 47 | GDH-TPI counter-2 41
COC(=O)C1CN(Cc2cn(Cc3ccc(C)cc3)nn2)CCS(=O)(=O)N1Cc1ccc(Cl)cc1 (stereo not given)	none (no result: RecA intein inh, GDH-TPI counter-1, FBA Mtb inh)
CCOC(=O)C1CCN(C(=O)CCCn2nc(C)c3c(C)n(-c4ccc(C)cc4)nc3c2=O)CC1	none
COc1ccc(CNC(=O)C2(C)Cc3c(-c4cccc(NC(C)=O)c4)ccnc3O2)cc1OC (stereo not given)	none (no result: RecA intein inh)
CCOc1ccc2[nH]c3c(N4CCc5ccccc5C4)ncnc3c2c1	FBA Mtb inh 32 | Mtb FBA confirm active | GDH-TPI counter-2 active
COC(=O)c1cnn(-c2ccc(Cl)cc2)c1/C=N/NC(N)=S	FBA Mtb inh 45 | Mtb FBA confirm 67 | GDH-TPI counter-2 35
COc1ccc2oc(C(=O)OCC(=O)N(C)C3CCCCC3)c(C)c2c1	FBA Mtb inh 38 | Mtb FBA confirm inactive | GDH-TPI counter-2 inactive
O=c1cc(C(F)(F)F)[nH]c2ccc(C(F)(F)F)cc12	FBA Mtb inh 35 | Mtb FBA confirm 65 | GDH-TPI counter-2 50
O=[N+]([O-])c1ccc(C[n+]2c(-c3ccccc3)cc(-c3ccccc3)cc2-c2ccccc2)cc1	FBA Mtb inh 67 | Mtb FBA confirm active | GDH-TPI counter-2 active
Nc1c(N(Cc2ccco2)C(=O)COc2ccccc2F)c(=O)[nH]c(=O)n1Cc1ccccc1	none (no result: RecA intein inh)
CCCC(c1nnnn1Cc1ccc(OC)cc1)N1CCN(c2ccccc2)CC1 (stereo not given)	none
COC(=O)c1ccccc1S(=O)(=O)N1CCC(C(=O)Nc2ccc(N3CCOCC3)cc2)CC1	none (no result: RecA intein inh)
CCN1CCCC1CNC(=O)c1[nH]c2ccc(OC)cc2c1C (stereo not given)	FBA Mtb inh 45.0 | Mtb FBA confirm active | GDH-TPI counter-2 active
COc1ccc2c(c1)C1OCCC1C(c1ccco1)N2 (stereo not given)	GDH-TPI counter-1 44.4, FBA Mtb inh 93.0 (no result: CCHFV vOTU inh) | Mtb FBA confirm 96.3 | GDH-TPI counter-2 67.4
CC(=O)Oc1c(-c2ccc(Br)o2)oc2ccccc2c1=O	FBA Mtb inh 78.7 | Mtb FBA confirm 46.9 | GDH-TPI counter-2 40.9
Cc1cc(/C=N/NC(=O)Cn2c3ccccc3c(=O)c3ccccc32)c(C)n1-c1ccccc1	FBA Mtb inh 66 | Mtb FBA confirm active | GDH-TPI counter-2 active
Cc1cccc(C2=NN(c3ccccc3)[C@H](CO)[C@H]2c2ccc(Cl)cc2)c1	FBA Mtb inh 55 (no result: RecA intein inh) | Mtb FBA confirm inactive | GDH-TPI counter-2 inactive
CCOc1ccc2[nH]c3c(NCCOC)ncnc3c2c1	FBA Mtb inh 71 | Mtb FBA confirm 64 | GDH-TPI counter-2 48
O=C(NC(=S)N1CCCC1)c1ccccc1F	none (no result: RecA intein inh)
COc1ccc(CC(=O)NCC(=O)N=Nc2c(O)[nH]c3ccccc23)cc1	none
CNc1nc(-c2ccccn2)nnc1-c1ccccc1	none
COc1ccc2c(c1)c1ncn(CCc3ccccc3)c(=O)c1n2C	FBA Mtb inh 105 | Mtb FBA confirm 106 | GDH-TPI counter-2 91
COC(=O)c1cccc(NC(=O)c2cnoc2C)c1	FBA Mtb inh 31 | Mtb FBA confirm 95 | GDH-TPI counter-2 73
